Laboratory results from PubChem BioAssay (NCATS).
Where “and” joins values, the source holds several entries; their conditions need not be identical. Equal values may be shown once. Records with an inconclusive call do not appear. Where a call stands in place of a potency, no number is given. Some structures have more than one record in an assay (separate samples or runs), and their calls can disagree. Calls of active or inactive are those of the source. Unless noted, the call rests on the fitted dose curve; in most records, active means well fitted curve in the direction sought with a large enough effect; inconclusive means small, poorly fitted or top-dose-only effect, or another doubt; inactive means no such curve, though single readings can be large; an effect the other way counts as inactive or inconclusive.

Legend:
[1] = Primary qHTS for small molecule stabilizers of the endoplasmic reticulum resident proteome: Secreted ER Calcium Modulated Protein (SERCaMP) assay (AID 1508630)
Outline: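 GLuc-SERCaMP-expressing SH-SY5Y cells, pretreated 16 h with compound, are challenged with thapsigargin to empty ER calcium stores; after 4 h, coelenterazine is added directly to the medium and luminescence is imaged.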

[2] = molecular target: Papain (Carica papaya) (UniProt P00784); test: Primary qHTS assay for inhibitors of the protease papain (AID 1645873);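 further: papain turnover of Z-FR-AMC read as the AMC fluorescence gain over 10 min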
Sequence of Papain (Carica papaya) (P00784 whole entry, looked up, the tested form may be a part): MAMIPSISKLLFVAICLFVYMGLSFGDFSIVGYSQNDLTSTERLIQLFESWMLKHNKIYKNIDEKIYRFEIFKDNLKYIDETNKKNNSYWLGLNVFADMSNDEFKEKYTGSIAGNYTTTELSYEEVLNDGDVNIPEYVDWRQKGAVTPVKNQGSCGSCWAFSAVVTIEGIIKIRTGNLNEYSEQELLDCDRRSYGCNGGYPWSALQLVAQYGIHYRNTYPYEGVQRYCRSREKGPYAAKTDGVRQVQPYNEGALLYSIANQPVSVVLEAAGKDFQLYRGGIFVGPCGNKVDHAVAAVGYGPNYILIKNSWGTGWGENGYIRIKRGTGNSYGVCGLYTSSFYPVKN

[3] = Primary qHTS for inhibitors of nuclear receptor binding SET domain protein 2 (NSD2) in an isogenic RCH-ACV NSD2 p.E1099K mutant (9B) (AID 1645876); further: nearly all actives have a fitted effect of over 70% in size; further: potency means the concentration at half of the fitted maximal effect
[4] = Primary qHTS for inhibitors of nuclear receptor binding SET domain protein 2 (NSD2) in an RCH-ACV wild type WT cells (2C) (AID 1645877); further: nearly all actives have a fitted effect of over 70% in size; further: potency means the concentration at half of the fitted maximal effect
[5] = A High-Content qHTS Against Drug Library for the Identification of Small Molecules that Inhibit DYT1 Early Onset Primary Dystonia-Associated Cell Pathology (AID 1645839; calls by dose curve)
Outline: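 In this high-content image screen, delE TorsinA mislocalization in inducible Flp-In 293 cells is scored as %pathology, with cell count serving as the counterscreen. Compound exposure lasts 48 h under tetracycline induction in reduced-serum medium.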

[6] = molecular target: Cytochrome P450 2C9 (Homo sapiens) (UniProt P11712); test: Cytochrome P450 family 2 subfamily C member 9 (CYP2C9) small molecule antagonists: luciferase biochemical (cell-free) qHTS assay (AID 1645842; active means well fitted curve in the direction sought with a large enough effect in the repeat runs; an effect the other way counts as inactive or inconclusive; further: nearly all actives have a fitted effect of over 55% in size; further: potency means the concentration at half of the fitted maximal effect)
Sequence of Cytochrome P450 2C9 (Homo sapiens) (P11712 whole entry, looked up): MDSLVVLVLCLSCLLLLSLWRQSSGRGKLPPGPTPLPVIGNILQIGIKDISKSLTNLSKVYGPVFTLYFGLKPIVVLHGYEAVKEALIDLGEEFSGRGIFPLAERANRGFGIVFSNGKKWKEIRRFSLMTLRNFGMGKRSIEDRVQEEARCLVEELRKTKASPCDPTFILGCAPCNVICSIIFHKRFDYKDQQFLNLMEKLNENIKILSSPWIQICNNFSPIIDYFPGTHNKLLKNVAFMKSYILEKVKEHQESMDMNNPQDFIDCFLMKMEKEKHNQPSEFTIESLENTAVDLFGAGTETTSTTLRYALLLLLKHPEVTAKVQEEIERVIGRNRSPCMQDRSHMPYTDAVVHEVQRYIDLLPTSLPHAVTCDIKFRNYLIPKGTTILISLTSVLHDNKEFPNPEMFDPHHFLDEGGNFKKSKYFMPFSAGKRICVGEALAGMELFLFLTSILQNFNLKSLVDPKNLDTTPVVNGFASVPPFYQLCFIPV
Outline: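 Luminescence, after 20 min with luciferin detection reagent, reflected CYP2C9 turnover during a 1 h NADPH-driven reaction at 37C. Enzyme-substrate mix contained 0.4% bovine serum albumin and was preincubated with compound 10 min at room temperature.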

[7] = molecular target: Catechol O-methyltransferase (Homo sapiens) (UniProt P21964); test: Confirmatory Screen for Target Class Profiling of Small Molecule Inhibitors of Methyltransferases (AID 1745852; calls by dose curve); conditions: MTase-Glo luminescence, SAH detection, recombinant enzyme, stronger effect = lower value; measured here: COMT max response unless noted
Sequence of Catechol O-methyltransferase (Homo sapiens) (P21964 whole entry, looked up): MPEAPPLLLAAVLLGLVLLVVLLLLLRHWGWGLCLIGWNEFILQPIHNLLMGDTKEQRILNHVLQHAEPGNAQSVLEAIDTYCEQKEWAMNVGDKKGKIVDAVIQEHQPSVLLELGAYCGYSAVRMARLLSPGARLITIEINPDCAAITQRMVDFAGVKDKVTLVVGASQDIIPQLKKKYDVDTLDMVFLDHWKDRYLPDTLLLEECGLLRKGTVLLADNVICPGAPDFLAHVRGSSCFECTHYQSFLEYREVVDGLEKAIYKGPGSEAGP

[8] = molecular target: Guanidinoacetate N-methyltransferase (Homo sapiens) (UniProt Q14353); test: as above; conditions: MTase-Glo luminescence, SAH detection, recombinant enzyme; activity change, negative = inhibition: at 57.3 µM (top of the series)
[9] = molecular target: Nicotinamide N-methyltransferase (Homo sapiens) (UniProt P40261); test: as above; conditions: MTase-Glo luminescence, SAH detection, recombinant enzyme, stronger effect = lower value; measured here: NNMT max response unless noted
Sequence of Nicotinamide N-methyltransferase (Homo sapiens) (P40261 whole entry, looked up): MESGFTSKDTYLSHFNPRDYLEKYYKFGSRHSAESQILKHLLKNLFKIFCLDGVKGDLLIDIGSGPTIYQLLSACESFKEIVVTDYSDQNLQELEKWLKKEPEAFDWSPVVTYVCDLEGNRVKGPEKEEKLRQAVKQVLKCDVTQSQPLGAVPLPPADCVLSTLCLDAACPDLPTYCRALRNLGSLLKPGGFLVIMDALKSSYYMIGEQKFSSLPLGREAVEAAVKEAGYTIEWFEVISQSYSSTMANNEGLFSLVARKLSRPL

[10] = molecular target: Cytochrome P450 2D6 (Homo sapiens) (UniProt P10635); test: Cytochrome P450 family 2 subfamily D member 6 (CYP2D6) small molecule antagonists: luciferase biochemical (cell-free) qHTS assay (AID 1645840; active means well fitted curve in the direction sought with a large enough effect in the repeat runs; an effect the other way counts as inactive or inconclusive; further: nearly all actives have a fitted effect of over 55% in size; further: potency means the concentration at half of the fitted maximal effect)
Sequence of Cytochrome P450 2D6 (Homo sapiens) (P10635 whole entry, looked up): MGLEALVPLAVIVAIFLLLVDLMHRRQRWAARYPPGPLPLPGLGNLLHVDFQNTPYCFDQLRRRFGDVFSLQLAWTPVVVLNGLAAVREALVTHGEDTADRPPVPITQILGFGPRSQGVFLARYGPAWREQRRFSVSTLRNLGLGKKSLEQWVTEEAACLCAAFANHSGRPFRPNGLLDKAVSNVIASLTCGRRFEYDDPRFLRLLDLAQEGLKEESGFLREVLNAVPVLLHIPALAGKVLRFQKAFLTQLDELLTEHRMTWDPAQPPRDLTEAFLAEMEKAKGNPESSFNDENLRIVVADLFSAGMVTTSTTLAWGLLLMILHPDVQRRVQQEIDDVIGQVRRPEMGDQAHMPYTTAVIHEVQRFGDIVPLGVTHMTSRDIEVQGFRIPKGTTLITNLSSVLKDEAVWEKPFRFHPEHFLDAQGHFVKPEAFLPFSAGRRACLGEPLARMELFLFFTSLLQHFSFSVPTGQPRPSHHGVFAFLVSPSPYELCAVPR
Outline: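 P450-Glo luminescent screen: recombinant CYP2D6 enzyme–proluciferin substrate mix preincubated with compound 10 min at room temperature, then NADPH regeneration added for 1 h at room temperature. Detection reagent added for 20 min; luciferin light read as relative luminescence units.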

[11] = molecular target: Rap guanine nucleotide exchange factor 3 (Homo sapiens) (UniProt O95398); test: Confirmatory qHTS for antagonist of cAMP-regulated guanine nucleotide exchange factor 3 (EPAC1) (AID 1645880); further: nearly all actives have a fitted effect of over 55% in size
Sequence of Rap guanine nucleotide exchange factor 3 (Homo sapiens) (O95398 whole entry, looked up): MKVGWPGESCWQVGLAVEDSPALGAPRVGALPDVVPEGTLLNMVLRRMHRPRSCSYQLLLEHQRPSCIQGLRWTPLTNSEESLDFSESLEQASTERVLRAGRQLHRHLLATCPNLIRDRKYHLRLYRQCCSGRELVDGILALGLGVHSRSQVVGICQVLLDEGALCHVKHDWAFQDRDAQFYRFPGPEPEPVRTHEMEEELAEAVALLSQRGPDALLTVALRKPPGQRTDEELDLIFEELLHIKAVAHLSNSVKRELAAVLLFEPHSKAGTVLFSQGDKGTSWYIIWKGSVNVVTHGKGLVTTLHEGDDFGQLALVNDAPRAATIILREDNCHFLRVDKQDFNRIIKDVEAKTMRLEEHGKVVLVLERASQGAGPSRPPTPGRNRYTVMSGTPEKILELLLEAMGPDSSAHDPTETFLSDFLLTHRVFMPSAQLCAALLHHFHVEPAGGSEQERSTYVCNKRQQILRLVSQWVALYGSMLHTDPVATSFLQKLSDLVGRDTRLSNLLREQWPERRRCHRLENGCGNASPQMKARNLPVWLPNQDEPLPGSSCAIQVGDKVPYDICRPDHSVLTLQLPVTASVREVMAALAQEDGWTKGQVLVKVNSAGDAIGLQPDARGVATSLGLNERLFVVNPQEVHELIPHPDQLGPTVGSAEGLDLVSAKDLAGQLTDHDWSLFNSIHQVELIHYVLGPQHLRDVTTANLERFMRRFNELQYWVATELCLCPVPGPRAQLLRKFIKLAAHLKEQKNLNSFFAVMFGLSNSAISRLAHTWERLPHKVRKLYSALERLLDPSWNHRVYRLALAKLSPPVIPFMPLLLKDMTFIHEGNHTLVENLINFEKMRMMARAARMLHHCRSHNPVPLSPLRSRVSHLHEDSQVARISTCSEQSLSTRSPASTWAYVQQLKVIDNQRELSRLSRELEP
Outline: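 Nucleotide exchange uses 100 nM EPAC1, 250 nM RAP1B-BODIPY-GDP and 50 uM GDP, with compounds in a concentration-titration series. After 5 min at room temperature, fluorescence (480 nm ex/540 nm em) is read every 5 min for 30 min. Data are normalized to control ATA and DMSO.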

[12] = molecular target: Rap guanine nucleotide exchange factor 3 (Homo sapiens) (UniProt O95398); test: Confirmatory qHTS for agonist of cAMP-regulated guanine nucleotide exchange factor 3 (EPAC1) (AID 1645881);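 further: EPAC1 catalysed release of BODIPY-GDP from Rap1B seen as fluorescence loss; nearly all actives have a fitted effect of over 75% in size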
[13] = molecular target: Rap guanine nucleotide exchange factor 4 (Homo sapiens) (UniProt Q8WZA2); test: Confirmatory qHTS for agonist of cAMP-regulated guanine nucleotide exchange factor 4 (EPAC2) (AID 1645884);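 further: nucleotide exchange releases bodipy-GDP from Rap1 and this lowers its fluorescence; nearly all actives have a fitted effect of over 65% in size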
Sequence of Rap guanine nucleotide exchange factor 4 (Homo sapiens) (Q8WZA2 whole entry, looked up): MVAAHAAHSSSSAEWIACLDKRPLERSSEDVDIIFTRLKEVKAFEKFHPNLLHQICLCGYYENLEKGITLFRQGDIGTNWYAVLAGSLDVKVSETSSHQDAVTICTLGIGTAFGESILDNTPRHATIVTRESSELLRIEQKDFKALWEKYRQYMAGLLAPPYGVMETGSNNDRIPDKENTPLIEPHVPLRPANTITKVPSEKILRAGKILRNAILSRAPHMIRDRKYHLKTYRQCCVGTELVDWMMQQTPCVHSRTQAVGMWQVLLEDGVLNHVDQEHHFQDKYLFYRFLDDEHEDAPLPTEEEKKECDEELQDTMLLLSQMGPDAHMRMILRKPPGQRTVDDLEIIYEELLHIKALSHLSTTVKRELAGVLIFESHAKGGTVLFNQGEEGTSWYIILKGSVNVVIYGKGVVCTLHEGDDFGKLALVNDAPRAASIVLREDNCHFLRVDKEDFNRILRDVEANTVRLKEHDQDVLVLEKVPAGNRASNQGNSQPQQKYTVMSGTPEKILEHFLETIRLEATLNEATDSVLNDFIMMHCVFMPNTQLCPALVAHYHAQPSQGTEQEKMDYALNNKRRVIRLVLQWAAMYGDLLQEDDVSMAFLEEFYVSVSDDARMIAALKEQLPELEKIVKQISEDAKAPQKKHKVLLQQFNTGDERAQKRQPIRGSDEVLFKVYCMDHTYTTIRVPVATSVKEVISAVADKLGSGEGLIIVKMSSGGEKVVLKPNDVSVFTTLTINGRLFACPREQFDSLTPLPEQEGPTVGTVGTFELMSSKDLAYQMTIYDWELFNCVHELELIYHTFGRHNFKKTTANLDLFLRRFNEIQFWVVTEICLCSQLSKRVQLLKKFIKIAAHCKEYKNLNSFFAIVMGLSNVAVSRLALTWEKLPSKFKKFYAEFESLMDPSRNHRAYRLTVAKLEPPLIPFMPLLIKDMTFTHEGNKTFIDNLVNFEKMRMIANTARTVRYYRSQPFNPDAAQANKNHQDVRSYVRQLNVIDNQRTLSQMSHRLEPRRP

[14] = molecular target: Rap guanine nucleotide exchange factor 4 (Homo sapiens) (UniProt Q8WZA2); test: Confirmatory qHTS for antagonist of cAMP-regulated guanine nucleotide exchange factor 4 (EPAC2) (AID 1645885); further: nearly all actives have a fitted effect of over 25% in size; further: potency means the concentration at half of the fitted maximal effect
[15] = molecular target: Rap guanine nucleotide exchange factor 3 (Homo sapiens) (UniProt O95398); test: Counterscreen qHTS for antagonist of cAMP-regulated guanine nucleotide exchange factor 3 (EPAC1) (AID 1645888);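 further: fluorescence loss as bound BODIPY-GDP is released from Rap1B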
Outline: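 Rap1B-BODIPY-GDP 250 nM + GDP 50 uM; cpds 7-pt, final 9.74 nM–152 uM (activator mode) or from 7.32 nM upwards (inhibitor mode); RT; FI 480/540 nm at 5 and 30 min, then ± cAMP, reread.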

In the case of `Cc1cc(Cl)ccc1OCCCC(=O)NO`, the Potency [1] is reported as “inactive”, the Potency [2] is reported as “inactive” and the Potency [3] is reported as 1.48 µM (active). For the same compound, the Potency [4] was 1.66 µM (active).

With `CN(C)c1ccc2nc3ccc(=[N+](C)C)cc-3sc2c1` the Potency [1] was “inactive”, the Potency [3] was 1.32 µM (active) and 2.37 µM (active) and the Potency [4] was 1.32 µM (active) and 2.37 µM (active).

For `COc1c2occc2cc2ccc(=O)oc12`, the Potency [5] was “inactive” and the Potency [6] was 3.89 µM (active).

For `Oc1ccc2ccccc2c1SSc1c(O)ccc2ccccc12`, the Potency [3] was 23.5 µM (active) and 16.4 µM (active), the activity [7] was 22.1% and the activity change, negative = inhibition [8] was -0.328%. The activity [9] was -8.59%.

For `C[C@@H](N)C1CCC(C(=O)Nc2ccncc2)CC1` (some centres not stated), the Potency [1] was “inactive”, the Potency [2] was “inactive” and the Potency [3] was “inactive”. The Potency [4] was “inactive”.

In the case of `O=C(NCC1CCCCN1)c1cc(OCC(F)(F)F)ccc1OCC(F)(F)F` (configuration not stated), the Potency [5] is reported as “inactive”, the Potency [6] is reported as “inactive” and the Potency [3] is reported as “inactive”. For the same compound, the Potency [4] was “inactive”.

For `CCC(C)(Oc1ccc(C2(c3ccc(OC(C)(CC)C(=O)O)cc3)CCCCC2)cc1)C(=O)O` (configuration not stated), the Potency [5] was “inactive”, the Potency [10] was “inactive” and the Potency [6] was “inactive”. For the same compound, the Potency [3] was “inactive” and the Potency [4] was “inactive”.

For `O=Nc1c(-c2c(O)[nH]c3cc(Br)ccc23)[nH]c2ccccc12`, the Potency [10] was 21.3 µM (active), the Potency [2] was “inactive” and the Potency [3] was 1.32 µM (active). The Potency [4] was 1.32 µM (active).

With `COc1cc2c(cc1OC)C1CC(=O)C(CC(C)C)CN1CC2` (configuration not stated) the Potency [1] was “inactive”, the Potency [3] was “inactive” and the Potency [4] was “inactive”.

For `Clc1ccc(C(Cn2ccnc2)OCc2c(Cl)cccc2Cl)c(Cl)c1` (configuration not stated), the Potency [1] was “inactive”, the Potency [3] was 21.1 µM (active) and 18.6 µM (active) and the Potency [4] was 21.1 µM (active) and 18.6 µM (active). For the same compound, the Potency [11] was “inactive”, the outcome [12] was “inactive” and the outcome [13] was “inactive”. For the same compound, the Potency [14] was 20.5 µM (active) and inactive, the outcome [15] was “inactive” and the activity [7] was -8.16%. It also gave an activity change, negative = inhibition [8] of -4.74% and an activity [9] of -55.2%.

In the case of `CC(=O)N1CCN(c2ccc(OC[C@H]3CO[C@](Cn4ccnc4)(c4ccc(Cl)cc4Cl)O3)cc2)CC1`, the Potency [1] is reported as “inactive”, the Potency [2] is reported as “inactive” and the Potency [11] is reported as “inactive”. The outcome [12] was “inactive”, the outcome [13] was “inactive” and the Potency [14] was 49.4 µM (active).

With `CCOC(=O)C1=C(O)C(=O)N(Cc2ccccc2)C1` the Potency [1] was “inactive”, the Potency [2] was “inactive” and the Potency [3] was “inactive”. For the same compound, the Potency [4] was “inactive”.

In the case of `COC(=O)C1=C(C)NC(C)=C(C(=O)OC(C)C)C1c1cccc2nonc12` (configuration not stated), the Potency [1] is reported as “inactive”, the Potency [11] is reported as “inactive” and the outcome [12] is reported as “inactive”. The outcome [13] was “inactive” and the Potency [14] was 44.1 µM (active).

With `NCCCCNCCCN` the Potency [1] was “inactive”, the Potency [2] was “inactive” and the Potency [4] was 6.61 µM (active).

In the case of `O=C1CCc2ccc(OCCCCN3CCN(c4cccc(Cl)c4Cl)CC3)cc2N1`, the Potency [1] is reported as “inactive” and the Potency [3] is reported as “inactive”.

In the case of `O=P(O)(O)C(O)(Cn1ccnc1)P(=O)(O)O`, the Potency [1] is reported as “inactive”, the activity change, negative = viability loss [3] is reported as 6% [at 4.96 µM] (inactive) and the outcome [4] is reported as “inactive [at 4.96 µM]”.

For `Clc1ccc2c(N3CCN(CCCN4CCN(c5ccnc6cc(Cl)ccc56)CC4)CC3)ccnc2c1`, the Potency [1] was “inactive”, the Potency [2] was “inactive” and the Potency [3] was “inactive”. The Potency [4] was “inactive”.

For `Nc1nc(N)c(N=O)c(OCC2CCCCC2)n1`, the Potency [10] was “inactive”, the Potency [6] was “inactive” and the Potency [3] was 7.31 µM (active) and 4.68 µM (active). The Potency [4] was 6.51 µM (active).

In the case of `COc1c(O)cc2c(c1O)[C@@H]1O[C@H](CO)[C@@H](O)[C@H](O)[C@H]1OC2=O`, the Potency [10] is reported as “inactive”, the Potency [6] is reported as “inactive” and the Potency [3] is reported as “inactive”. For the same compound, the Potency [4] was “inactive”, the activity [7] was -77.9% and the activity change, negative = inhibition [8] was 0%. The activity [9] was 1.14%.

With `O=C(CCc1ccc(O)cc1)c1c(O)cc(O)cc1O` the Potency [1] was “inactive”, the Potency [2] was “inactive” and the Potency [3] was “inactive”.

In the case of `CCOC(=O)C(C)Oc1cccc2c(=O)n(CC(=O)Nc3ccc4c(c3)OCCO4)ccc12` (configuration not stated), the Potency [1] is reported as “inactive”, the Potency [2] is reported as “inactive” and the Potency [3] is reported as “inactive”. For the same compound, the Potency [4] was “inactive”.

For `COc1ccccc1N1CCN(CCN(C(=O)C2CCCCC2)c2ccccn2)CC1`, the Potency [1] was “inactive”, the Potency [2] was “inactive” and the Potency [3] was “inactive”. For the same compound, the Potency [4] was “inactive”.

For `CC(=O)O[C@H]1C(=O)[C@@]2(C)C([C@H](OC(=O)c3ccccc3)[C@]3(O)C[C@H](OC(=O)[C@H](O)[C@@H](NC(=O)c4ccccc4)c4ccccc4)C(C)=C1C3(C)C)[C@]1(OC(C)=O)CO[C@@H]1C[C@@H]2O` (some centres not stated), the Potency [1] was “inactive”, the Potency [3] was 4.5 nM (active) and 5.9 nM (active) and the Potency [4] was 5.1 nM (active) and 5.9 nM (active).

For `C[Se]CCC(N)C(=O)O` (configuration not stated), the Potency [1] was “inactive”, the Potency [3] was “inactive” and the Potency [4] was “inactive”.

With `Clc1ccc(C(Cn2ccnc2)OCc2ccsc2Cl)c(Cl)c1` (configuration not stated) the Potency [10] was 0.692 µM (active), the Potency [6] was 0.0692 µM (active) and the Potency [3] was 18.6 µM (active). For the same compound, the Potency [4] was 18.6 µM (active).

For `O=C1c2ccccc2-c2n[nH]c3cccc1c23`, the Potency [1] was “inactive”, the Potency [2] was “inactive” and the Potency [3] was 11.8 µM (active) and 14.6 µM (active). The Potency [4] was 13.2 µM (active) and 14.6 µM (active).

For `O=C(NCCO[N+](=O)[O-])c1cccnc1`, the Potency [5] was “inactive”, the Potency [10] was “inactive” and the Potency [6] was “inactive”. The Potency [3] was “inactive” and the Potency [4] was “inactive”.
